Test results reported in PubChem BioAssay (Tox21).
Several values for one entry are separate records, joined by “and”; a condition that tells them apart may be missing. Identical values can stand only once. Inconclusive results are not listed. A structure can be active in one record and inactive in another. Activity calls are given as the source filed them. Unless noted, calls come from the whole dose curve; as a rule, active = well fitted curve in the direction sought with a large enough effect in the repeat runs; inconclusive = weak or mixed curves; inactive = no such curve, though single readings can be large; an effect the other way counts as inactive or inconclusive.

Columns and labels:
[1] = A CellTox Green Cytotoxicity Assay to monitor cytotoxicity in HepG2 cells - 8 hour (AID 1224890); note: nearly all actives have a fitted effect of over 45% in size
Method in brief: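 Read-out is fluorescence of a cyanine dye excluded from live cells that stains DNA of dead HepG2 cells, with signal proportional to cytotoxicity. Plates were read at 0, 8, 16, 24, 32 and 40 h after compound addition.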

[2] = qHTS assay to identify small molecule antagonists of the estrogen receptor alpha (ER-alpha) signaling pathway using the BG1 cell line in the presence of 0.1 nM 17-beta-estradiol - cell viability counter screen (AID 1259241); note: nearly all actives have a fitted effect of over 40% in size
Method in brief: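 The cell line endogenously expresses full-length ER-alpha and carries four EREs driving luciferase. Cells are cultured 5 days hormone-free, treated 22 hr with compounds and 0.1 nM estradiol, then viability is read by fluorescence.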

[3] = qHTS assay to identify small molecule antagonists of the androgen receptor (AR) signaling pathway using the MDA cell line in the presence of 0.5 nM R1881 - cell viability counter screen (AID 1259242); note: nearly all actives have a fitted effect of over 45% in size
Method in brief: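 Counter screen for cytotoxicity run in the same wells as the AR antagonist reporter screen: MDA-kb2 cells were treated 16 hr with test compounds and 0.5 nM R1881, then live-cell protease activity was measured by fluorescence.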

[4] = target: Estrogen receptor (Homo sapiens) (UniProt P03372); experiment: qHTS assay to identify small molecule antagonists of the estrogen receptor alpha (ER-alpha) signaling pathway using the BG1 cell line in the presence of 0.1 nM 17-beta-estradiol (AID 1259244); note: nearly all actives have a fitted effect of over 50% in size
Sequence of Estrogen receptor (Homo sapiens) (P03372 whole entry, looked up): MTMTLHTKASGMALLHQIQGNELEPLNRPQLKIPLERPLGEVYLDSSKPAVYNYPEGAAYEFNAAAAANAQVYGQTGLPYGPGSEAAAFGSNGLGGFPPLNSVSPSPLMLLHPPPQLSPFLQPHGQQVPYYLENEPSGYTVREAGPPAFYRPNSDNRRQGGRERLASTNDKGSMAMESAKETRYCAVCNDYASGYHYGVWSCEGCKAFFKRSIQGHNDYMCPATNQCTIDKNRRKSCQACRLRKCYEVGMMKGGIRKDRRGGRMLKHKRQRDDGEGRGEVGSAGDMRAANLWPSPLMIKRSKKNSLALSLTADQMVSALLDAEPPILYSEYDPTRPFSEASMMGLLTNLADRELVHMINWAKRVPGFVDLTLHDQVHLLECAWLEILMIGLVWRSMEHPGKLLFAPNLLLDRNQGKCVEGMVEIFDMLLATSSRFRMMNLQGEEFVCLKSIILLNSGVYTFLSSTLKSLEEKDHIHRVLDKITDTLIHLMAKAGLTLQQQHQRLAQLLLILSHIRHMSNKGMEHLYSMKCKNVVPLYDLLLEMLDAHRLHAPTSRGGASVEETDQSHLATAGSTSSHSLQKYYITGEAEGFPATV
Method in brief: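 Cells: VM7Luc4E2, endogenous ER-alpha, 4x ERE-luc stable. Pre-culture 5 d, phenol red-free, charcoal-stripped FBS. Plated 24 h, compound + E2 0.1 nM final, 22 h 37C/5% CO2. Readout ONE-Glo luminescence.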

[5] = qHTS assay to identify small molecule HDAC inhibitors (AID 1259364); note: top concentration of the series differs between compounds; nearly all actives have a fitted effect of over 45% in size
Method in brief: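 Luminescence from a cell-permeant luminogenic class I/II HDAC substrate reports endogenous deacetylase activity in intact HCT-116 cells treated with compounds for 2 h.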

[6] = qHTS assay to identify small molecule HDAC inhibitors - cell viability counter screen (AID 1259365); note: series mostly up to about 92 µM; nearly all actives have a fitted effect of over 50% in size
Method in brief: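 Viability readout: CellTiter-Glo luminescence. Wild-type HCT-116 cells, 2hr compound treatment following overnight attachment at 37 C.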

[7] = qHTS assay to identify small molecule antagonists of the sonic hedgehog signaling (Shh) pathway - cell viability counter screen (AID 1259367); note: nearly all actives have a fitted effect of over 55% in size
Method in brief: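 NIH/3T3-derived Gli1-Luc reporter cells (2,000 per well) rested 4 hr at 37 C, then received DMSO compounds plus conditioned medium. After 23 hr of treatment, CellTiter-Fluor was added for 1 hr at 37C and fluorescence read.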

[8] = qHTS assay to identify small molecule agonists of the sonic hedgehog signaling (Shh) pathway (AID 1259368; calls by dose curve;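 note: NIH/3T3-derived 3T3Gli1-Luc cells carrying a stable Gli1-driven firefly luciferase reporter; series mostly up to about 92 µM; nearly all actives have a fitted effect of over 15% in size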)
Method in brief: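 3T3Gli1-Luc (NIH/3T3 clone, stable Gli1-Luc); 4 hr pre-incubation, then cpd in DMSO 24 hr, 37 C/5% CO2; luciferase reagent 30 min RT; luminescence.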

[9] = qHTS assay to identify small molecule antagonists of the sonic hedgehog signaling (Shh) pathway (AID 1259369; calls by dose curve; note: nearly all actives have a fitted effect of over 45% in size; note: potency is the fitted concentration of half-maximal effect)
Method in brief: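 3T3Gli1-Luc, conditioned-medium-stimulated, 24hr cpd, 37C/5% CO2; Gli1-driven firefly Luc luminescence after 30min RT with luciferase reagent. Cells plated 4hr before cpd.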

[10] = qHTS assay to identify small molecule agonists of the androgen receptor (AR) signaling pathway in the presence of an antagonist - cell viability counter screen (AID 1259379);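 note: MDA-kb2 human breast cancer cells carrying an MMTV luciferase reporter; series mostly up to about 92 µM; nearly all actives have a fitted effect of over 25% in size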
Method in brief: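 Cells: MDA-kb2 (MMTV-luc, AR and GR elements), 3,000/well, 5 hr settle. Added: nilutamide 3.0uM final, then compounds (15 conc.). Incubation: 16 hr, 37C, no CO2. Read-out: CellTiter-Fluor, 1 hr, fluorescence.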

[11] = qHTS assay to identify small molecule agonists of the estrogen receptor beta (ER-beta) signaling pathway - cell viability counter screen (AID 1259380); note: nearly all actives have a fitted effect of over 30% in size
Method in brief: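 HEK293T ER-beta-UAS-bla; 2% CS-FBS; 6 hr pre-plate, 16 hr cpd at 37C/5% CO2; LiveBLAzer read first, then CellTiter-Glo 30 min RT, luminescence.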

[12] = qHTS assay to identify small molecule antagonists of the estrogen receptor beta (ER-beta) signaling pathway - cell viability counter screen (AID 1259382); note: series mostly up to about 92 µM; nearly all actives have a fitted effect of over 55% in size
Method in brief: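 Cells: ER-beta-UAS-bla HEK293T, 2,000/well, 2% CS-FBS, 6 hr settle. Cpd + E2 (1nM final), 16 hr, 37C/5% CO2. Bla FRET substrate 2 hr RT, then CellTiter-Glo 30 min RT, luminescence.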

[13] = target: Estrogen receptor (Homo sapiens) (UniProt P03372); experiment: qHTS assay to identify small molecule agonists of the estrogen receptor alpha (ER-alpha) signaling pathway in the presence of an antagonist (AID 1259383; calls by dose curve; note: top concentration of the series differs between compounds; nearly all actives have a fitted effect of over 15% in size)
Method in brief: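 VM7Luc4E2, endog. ER-alpha + 4×ERE-luc; charcoal-stripped FBS, phenol red-free, 5 d; 24hr plating; +10.0nM ICI-182,780 (final); cpds 15 conc, 22hr, 37C/5% CO2; ONE-Glo luminescence.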

[14] = qHTS assay to identify small molecule phospholipidosis (PLD) inducers (AID 1259344; active = well fitted curve in the direction sought with a large enough effect; an effect the other way counts as inactive or inconclusive)
Method in brief: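 HepG2 cells on collagen I, attached 4 h at 37 C, were co-treated with compound and LipidTOX Red dye for 24 h at 37 C, then fixed with paraformaldehyde plus Hoechst 33342 and imaged by high-content microscopy for phospholipid accumulation.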

[15] = qHTS assay to identify small molecule agonists or antagonists of the thyroid stimulating hormone receptor (TSHR) signaling pathway - wild type cell line counter screen (AID 1259384; calls by dose curve)
Method in brief: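 Wild-type HEK293 cells were plated 18 h at 37 C/5% CO2, pin-dosed with compound plus Ro20-1724 medium, held 30 min at room temperature, then given cAMP-d2 and anti-cAMP-cryptate; fluorescence was read after 1 h. Fifteen concentrations, triplicate.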

[16] = target: Thyrotropin receptor (Homo sapiens) (UniProt P16473); experiment: qHTS assay to identify small molecule antagonists of the thyroid stimulating hormone receptor (TSHR) signaling pathway (AID 1259385; calls by dose curve; note: nearly all actives have a fitted effect of over 20% in size)
Sequence of Thyrotropin receptor (Homo sapiens) (P16473 whole entry, looked up): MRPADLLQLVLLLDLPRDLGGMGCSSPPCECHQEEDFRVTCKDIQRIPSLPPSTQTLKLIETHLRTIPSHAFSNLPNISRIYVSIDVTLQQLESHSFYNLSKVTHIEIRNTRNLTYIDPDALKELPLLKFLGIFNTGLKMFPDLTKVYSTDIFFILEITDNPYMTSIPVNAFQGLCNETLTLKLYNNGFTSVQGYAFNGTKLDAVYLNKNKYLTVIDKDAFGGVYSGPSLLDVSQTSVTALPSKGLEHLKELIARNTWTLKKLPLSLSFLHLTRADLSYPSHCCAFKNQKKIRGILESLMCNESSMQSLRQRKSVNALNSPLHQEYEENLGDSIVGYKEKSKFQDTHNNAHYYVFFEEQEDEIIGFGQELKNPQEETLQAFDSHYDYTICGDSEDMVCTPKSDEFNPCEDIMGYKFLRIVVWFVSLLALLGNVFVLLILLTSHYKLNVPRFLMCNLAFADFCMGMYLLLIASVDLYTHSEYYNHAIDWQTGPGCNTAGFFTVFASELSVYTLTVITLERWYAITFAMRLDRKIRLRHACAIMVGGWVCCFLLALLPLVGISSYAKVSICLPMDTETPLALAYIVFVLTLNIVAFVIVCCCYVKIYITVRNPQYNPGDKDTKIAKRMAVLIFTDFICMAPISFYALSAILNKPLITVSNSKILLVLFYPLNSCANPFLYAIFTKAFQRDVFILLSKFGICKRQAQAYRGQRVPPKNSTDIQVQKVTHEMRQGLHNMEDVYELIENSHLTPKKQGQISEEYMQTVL
Method in brief: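 TSHR-HEK293 cells were plated and held 18 h at 37C/5% CO2, then given compound plus Ro20-1724 and stimulated with TSH at 1.5 ng/mL final. After 30 min at room temperature, cAMP was detected with cAMP-d2/anti-cAMP-cryptate (1 h) by fluorescence.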

[17] = target: Estrogen receptor beta (Homo sapiens) (UniProt Q92731); experiment: qHTS assay to identify small molecule agonists of the estrogen receptor beta (ER-beta) signaling pathway (AID 1259377; active = well fitted activation curve with a large enough effect in the signal ratio in the repeat runs, not every such curve was filed as active; the % refers to the signal ratio)
Sequence of Estrogen receptor beta (Homo sapiens) (Q92731 whole entry, looked up): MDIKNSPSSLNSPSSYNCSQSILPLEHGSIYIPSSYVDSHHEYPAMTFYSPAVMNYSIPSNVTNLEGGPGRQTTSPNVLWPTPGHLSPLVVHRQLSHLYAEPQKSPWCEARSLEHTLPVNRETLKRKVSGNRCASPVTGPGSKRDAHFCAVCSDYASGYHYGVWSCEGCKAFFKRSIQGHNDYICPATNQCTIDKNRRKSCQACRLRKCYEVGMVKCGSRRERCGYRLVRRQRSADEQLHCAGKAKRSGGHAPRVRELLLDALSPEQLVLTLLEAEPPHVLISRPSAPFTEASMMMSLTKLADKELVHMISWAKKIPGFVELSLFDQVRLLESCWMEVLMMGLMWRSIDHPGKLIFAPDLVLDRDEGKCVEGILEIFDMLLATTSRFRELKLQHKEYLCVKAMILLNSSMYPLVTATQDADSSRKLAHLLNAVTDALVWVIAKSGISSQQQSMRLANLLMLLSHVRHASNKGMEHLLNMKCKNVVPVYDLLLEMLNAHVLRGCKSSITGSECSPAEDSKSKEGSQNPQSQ
Method in brief: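 A UAS-controlled beta-lactamase reporter in ER-beta-UAS-bla HEK293T cells reports receptor activation. Compounds act for 16 hr at 37C in 2% charcoal-stripped serum, and a FRET substrate is read by fluorescence after 2 hours.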

[18] = target: Estrogen receptor beta (Homo sapiens) (UniProt Q92731); experiment: qHTS assay to identify small molecule antagonists of the estrogen receptor beta (ER-beta) signaling pathway (AID 1259378; active = well fitted inhibition curve with a large enough effect in the signal ratio in the repeat runs, not every such curve was filed as active; the % refers to the signal ratio)
Method in brief: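 ER-beta-UAS-bla HEK293T (GripTite) cells in 2% charcoal-stripped FBS medium were preincubated 6 hr at 37C, dosed with compound, then stimulated with 1 nM E2 (final) for 16 hr; beta-lactamase reporter read by B/G FRET fluorescence after 2 hr substrate loading.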

[19] = qHTS assay to identify small molecule agonists of the sonic hedgehog signaling (Shh) pathway - cell viability counter screen (AID 1259366); note: nearly all actives have a fitted effect of over 50% in size
Method in brief: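 Viability measured fluorometrically (CellTiter-Fluor, 1hr, 37C) in 3T3 Gli1-Luc reporter cells after 23hr compound exposure within a 24hr incubation at 37C/5% CO2.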

Measured: Potency

O=C(O)CS
inactive and 30.9 µM (active): [9]
not listed: [14] | [15] | [16] | [17] | [18] | [19]
inactive: all other assays above

Cc1cc(=O)[nH]c(=S)[nH]1
not listed: [17] | [18] | [19]
inactive: all other assays above

O=C(O)c1cccnc1
not listed: [4] | [13] | [19]
inactive: all other assays above

NC(=O)NC1NC(=O)NC1=O (stereo not drawn)
not listed: [4] | [13] | [17] | [18] | [19]
inactive: all other assays above

CCOc1ccc(NC(=O)CC(C)O)cc1 (stereo not drawn)
not listed: [4] | [13] | [17] | [18]
inactive: all other assays above

CCCCOC(=O)CC(CC(=O)OCCCC)(OC(C)=O)C(=O)OCCCC
not listed: [4] | [13] | [15] | [16] | [19]
inactive: all other assays above

O=C(O)/C=C\C(=O)O
not listed: [2] | [3] | [4] | [13] | [14] | [19]
inactive: all other assays above

CCCCCCCCCCCCCCCC(=O)O
not listed: [4] | [13] | [19]
inactive: all other assays above

O=C1NC(=O)c2ccccc21
not listed: [4] | [13] | [14] | [17] | [18]
inactive: all other assays above

CNC[C@H](O)c1cccc(O)c1
not listed: [4] | [13] | [19]
inactive: all other assays above

O=C(O)C(=O)O
inactive and 1.22 µM (active): [9]
not listed: [4] | [13] | [14] | [17] | [18] | [19]
inactive: all other assays above

O=C(O)c1cccc([N+](=O)[O-])c1
not listed: [4] | [13] | [14] | [15] | [16] | [19]
inactive: all other assays above
